Measurements published in ChEMBL document CHEMBL2218924, “A broad activity screen in support of a chemogenomic map for kinase signalling research and drug discovery” (Biochem J, 2013).

Experiments:
[1] = molecular target: Death-associated protein kinase 1 (Homo sapiens) (UniProt P53355); conditions: at 10 µM
[2] = molecular target: Death-associated protein kinase 2 (Homo sapiens) (UniProt Q9UIK4); conditions: at 1 µM
[3] = molecular target: Death-associated protein kinase 2 (Homo sapiens) (UniProt Q9UIK4); conditions: at 10 µM
[4] = molecular target: T1, Serine/threonine-protein kinase DCLK2 (Homo sapiens) (UniProt Q8N568); conditions: at 1 µM
T1 sequence (whole entry): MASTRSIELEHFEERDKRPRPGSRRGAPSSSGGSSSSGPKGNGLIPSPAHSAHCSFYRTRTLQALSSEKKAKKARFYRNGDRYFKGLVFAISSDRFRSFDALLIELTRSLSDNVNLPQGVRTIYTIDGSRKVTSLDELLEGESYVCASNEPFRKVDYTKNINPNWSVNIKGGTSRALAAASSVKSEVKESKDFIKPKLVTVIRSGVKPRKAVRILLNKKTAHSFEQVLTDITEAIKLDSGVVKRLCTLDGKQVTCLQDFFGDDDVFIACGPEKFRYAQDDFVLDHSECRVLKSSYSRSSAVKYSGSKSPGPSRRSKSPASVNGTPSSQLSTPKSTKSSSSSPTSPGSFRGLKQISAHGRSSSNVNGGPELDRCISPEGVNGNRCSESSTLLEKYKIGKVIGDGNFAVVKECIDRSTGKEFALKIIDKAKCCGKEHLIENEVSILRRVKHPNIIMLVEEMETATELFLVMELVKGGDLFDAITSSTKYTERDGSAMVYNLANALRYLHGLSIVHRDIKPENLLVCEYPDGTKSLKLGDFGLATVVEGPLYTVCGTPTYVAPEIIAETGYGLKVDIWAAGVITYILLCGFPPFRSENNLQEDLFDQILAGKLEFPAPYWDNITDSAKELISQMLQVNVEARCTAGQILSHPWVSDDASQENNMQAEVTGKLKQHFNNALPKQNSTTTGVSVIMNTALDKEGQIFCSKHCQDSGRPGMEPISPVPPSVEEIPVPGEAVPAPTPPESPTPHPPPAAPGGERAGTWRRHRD

[5] = molecular target: T1, Serine/threonine-protein kinase DCLK2 (Homo sapiens); conditions: at 10 µM
[6] = molecular target: T2, Discoidin domain-containing receptor 2 (Homo sapiens) (UniProt Q16832); conditions: at 1 µM
T2 sequence (whole entry): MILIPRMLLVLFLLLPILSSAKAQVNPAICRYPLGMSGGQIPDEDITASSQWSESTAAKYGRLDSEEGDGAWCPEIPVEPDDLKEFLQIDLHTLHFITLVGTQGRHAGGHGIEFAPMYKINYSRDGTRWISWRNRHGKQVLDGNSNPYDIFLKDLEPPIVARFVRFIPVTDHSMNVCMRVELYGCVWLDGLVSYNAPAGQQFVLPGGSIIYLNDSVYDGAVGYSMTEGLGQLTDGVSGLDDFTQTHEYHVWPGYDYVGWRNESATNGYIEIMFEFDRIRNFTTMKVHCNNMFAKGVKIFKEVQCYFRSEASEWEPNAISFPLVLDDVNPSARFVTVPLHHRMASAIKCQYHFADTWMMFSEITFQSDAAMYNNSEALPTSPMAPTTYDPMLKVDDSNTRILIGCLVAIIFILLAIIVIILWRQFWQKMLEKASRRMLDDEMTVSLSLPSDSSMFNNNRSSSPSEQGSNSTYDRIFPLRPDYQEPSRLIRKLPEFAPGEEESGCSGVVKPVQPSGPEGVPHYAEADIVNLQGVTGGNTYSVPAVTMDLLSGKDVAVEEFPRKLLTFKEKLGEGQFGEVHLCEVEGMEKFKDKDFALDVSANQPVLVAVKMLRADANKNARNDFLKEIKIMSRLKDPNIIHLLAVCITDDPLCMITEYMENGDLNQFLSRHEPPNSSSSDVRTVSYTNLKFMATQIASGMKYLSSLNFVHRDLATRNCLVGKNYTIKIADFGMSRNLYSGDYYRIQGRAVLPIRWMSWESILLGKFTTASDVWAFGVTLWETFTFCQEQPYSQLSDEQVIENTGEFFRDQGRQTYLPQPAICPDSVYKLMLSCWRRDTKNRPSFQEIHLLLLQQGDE

[7] = molecular target: T2, Discoidin domain-containing receptor 2 (Homo sapiens); conditions: at 10 µM
[8] = molecular target: T3, Myotonin-protein kinase (Homo sapiens) (UniProt Q09013); conditions: at 1 µM
T3 sequence (whole entry): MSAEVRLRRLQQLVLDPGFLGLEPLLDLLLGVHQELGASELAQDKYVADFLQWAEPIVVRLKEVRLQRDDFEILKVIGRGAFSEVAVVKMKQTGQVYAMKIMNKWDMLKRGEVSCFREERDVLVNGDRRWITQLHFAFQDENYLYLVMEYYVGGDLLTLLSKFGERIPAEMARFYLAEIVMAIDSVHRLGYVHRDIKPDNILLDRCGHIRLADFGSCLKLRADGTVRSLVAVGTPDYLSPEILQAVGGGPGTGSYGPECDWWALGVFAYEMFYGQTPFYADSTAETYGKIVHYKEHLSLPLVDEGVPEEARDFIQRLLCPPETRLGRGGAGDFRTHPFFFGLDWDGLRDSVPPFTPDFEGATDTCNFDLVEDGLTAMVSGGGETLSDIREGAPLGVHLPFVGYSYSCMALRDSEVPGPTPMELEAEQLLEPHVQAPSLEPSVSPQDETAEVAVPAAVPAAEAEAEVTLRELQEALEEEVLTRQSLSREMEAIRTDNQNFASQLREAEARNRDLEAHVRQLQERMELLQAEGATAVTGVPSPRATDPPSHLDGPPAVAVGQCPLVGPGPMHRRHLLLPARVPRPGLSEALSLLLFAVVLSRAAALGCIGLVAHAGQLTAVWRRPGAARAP

[9] = molecular target: T3, Myotonin-protein kinase (Homo sapiens); conditions: at 10 µM
[10] = molecular target: T4, Serine/threonine-protein kinase 17A (Homo sapiens) (UniProt Q9UEE5); conditions: at 1 µM
T4 sequence (whole entry): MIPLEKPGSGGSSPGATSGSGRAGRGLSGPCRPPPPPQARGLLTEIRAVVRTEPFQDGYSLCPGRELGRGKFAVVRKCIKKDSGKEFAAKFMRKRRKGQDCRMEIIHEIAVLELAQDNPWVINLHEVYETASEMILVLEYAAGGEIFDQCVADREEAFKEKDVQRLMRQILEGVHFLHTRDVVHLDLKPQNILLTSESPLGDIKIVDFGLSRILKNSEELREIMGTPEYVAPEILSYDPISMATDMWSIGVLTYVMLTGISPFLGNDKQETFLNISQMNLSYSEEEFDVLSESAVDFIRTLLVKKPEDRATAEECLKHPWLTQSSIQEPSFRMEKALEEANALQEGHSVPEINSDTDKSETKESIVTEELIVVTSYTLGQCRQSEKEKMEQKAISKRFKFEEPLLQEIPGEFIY

[11] = molecular target: T4, Serine/threonine-protein kinase 17A (Homo sapiens); conditions: at 10 µM
[12] = molecular target: T5, Dual specificity tyrosine-phosphorylation-regulated kinase 2 (Homo sapiens) (UniProt Q92630); conditions: at 1 µM
T5 sequence (whole entry): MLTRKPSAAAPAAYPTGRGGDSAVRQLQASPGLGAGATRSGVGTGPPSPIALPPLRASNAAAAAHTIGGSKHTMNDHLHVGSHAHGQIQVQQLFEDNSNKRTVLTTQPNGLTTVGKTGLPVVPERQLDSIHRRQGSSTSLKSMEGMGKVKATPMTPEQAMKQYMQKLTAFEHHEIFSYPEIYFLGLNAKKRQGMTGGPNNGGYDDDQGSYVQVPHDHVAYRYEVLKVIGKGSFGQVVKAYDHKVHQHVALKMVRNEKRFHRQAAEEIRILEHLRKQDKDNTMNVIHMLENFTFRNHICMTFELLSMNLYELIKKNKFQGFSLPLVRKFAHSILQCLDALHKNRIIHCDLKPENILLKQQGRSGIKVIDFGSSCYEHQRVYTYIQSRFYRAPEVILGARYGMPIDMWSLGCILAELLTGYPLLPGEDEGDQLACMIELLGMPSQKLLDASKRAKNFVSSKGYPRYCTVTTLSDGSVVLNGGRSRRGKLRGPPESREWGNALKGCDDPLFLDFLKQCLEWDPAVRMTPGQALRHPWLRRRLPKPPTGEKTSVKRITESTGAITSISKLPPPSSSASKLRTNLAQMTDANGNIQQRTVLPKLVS

[13] = molecular target: T5, Dual specificity tyrosine-phosphorylation-regulated kinase 2 (Homo sapiens); conditions: at 10 µM
[14] = molecular target: T6, Ephrin type-A receptor 1 (Homo sapiens) (UniProt P21709); conditions: at 1 µM
T6 sequence (whole entry): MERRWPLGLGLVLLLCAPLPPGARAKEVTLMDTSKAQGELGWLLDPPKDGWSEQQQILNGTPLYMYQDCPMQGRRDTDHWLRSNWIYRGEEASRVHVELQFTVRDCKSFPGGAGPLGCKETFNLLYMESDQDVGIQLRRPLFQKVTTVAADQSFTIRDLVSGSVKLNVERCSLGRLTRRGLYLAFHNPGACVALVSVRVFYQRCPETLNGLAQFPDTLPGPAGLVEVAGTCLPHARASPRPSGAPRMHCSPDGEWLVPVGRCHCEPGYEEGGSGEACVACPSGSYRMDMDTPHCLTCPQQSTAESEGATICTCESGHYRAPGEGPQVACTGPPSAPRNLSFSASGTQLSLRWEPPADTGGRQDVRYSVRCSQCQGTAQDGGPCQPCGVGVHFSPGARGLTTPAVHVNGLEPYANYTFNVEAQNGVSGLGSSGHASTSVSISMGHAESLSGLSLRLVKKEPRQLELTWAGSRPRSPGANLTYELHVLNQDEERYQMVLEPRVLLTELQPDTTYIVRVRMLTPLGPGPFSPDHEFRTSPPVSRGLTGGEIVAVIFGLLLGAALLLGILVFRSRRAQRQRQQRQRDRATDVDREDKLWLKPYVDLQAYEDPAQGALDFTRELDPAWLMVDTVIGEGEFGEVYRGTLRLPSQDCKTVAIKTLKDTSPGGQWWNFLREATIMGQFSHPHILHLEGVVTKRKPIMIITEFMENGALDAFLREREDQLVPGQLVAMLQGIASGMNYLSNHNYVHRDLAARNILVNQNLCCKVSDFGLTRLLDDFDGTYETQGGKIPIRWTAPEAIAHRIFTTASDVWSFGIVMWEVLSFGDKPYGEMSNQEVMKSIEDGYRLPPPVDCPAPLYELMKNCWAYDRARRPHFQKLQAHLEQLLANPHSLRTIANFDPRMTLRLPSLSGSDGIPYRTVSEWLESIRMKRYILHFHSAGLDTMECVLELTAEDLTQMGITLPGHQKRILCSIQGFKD

[15] = molecular target: T6, Ephrin type-A receptor 1 (Homo sapiens); conditions: at 10 µM
[16] = molecular target: Ephrin type-A receptor 2 (Homo sapiens) (UniProt P29317); conditions: at 1 µM
[17] = molecular target: Ephrin type-A receptor 2 (Homo sapiens) (UniProt P29317); conditions: at 10 µM
[18] = molecular target: T7, Ephrin type-A receptor 3 (Homo sapiens) (UniProt P29320); conditions: at 1 µM
T7 sequence (whole entry): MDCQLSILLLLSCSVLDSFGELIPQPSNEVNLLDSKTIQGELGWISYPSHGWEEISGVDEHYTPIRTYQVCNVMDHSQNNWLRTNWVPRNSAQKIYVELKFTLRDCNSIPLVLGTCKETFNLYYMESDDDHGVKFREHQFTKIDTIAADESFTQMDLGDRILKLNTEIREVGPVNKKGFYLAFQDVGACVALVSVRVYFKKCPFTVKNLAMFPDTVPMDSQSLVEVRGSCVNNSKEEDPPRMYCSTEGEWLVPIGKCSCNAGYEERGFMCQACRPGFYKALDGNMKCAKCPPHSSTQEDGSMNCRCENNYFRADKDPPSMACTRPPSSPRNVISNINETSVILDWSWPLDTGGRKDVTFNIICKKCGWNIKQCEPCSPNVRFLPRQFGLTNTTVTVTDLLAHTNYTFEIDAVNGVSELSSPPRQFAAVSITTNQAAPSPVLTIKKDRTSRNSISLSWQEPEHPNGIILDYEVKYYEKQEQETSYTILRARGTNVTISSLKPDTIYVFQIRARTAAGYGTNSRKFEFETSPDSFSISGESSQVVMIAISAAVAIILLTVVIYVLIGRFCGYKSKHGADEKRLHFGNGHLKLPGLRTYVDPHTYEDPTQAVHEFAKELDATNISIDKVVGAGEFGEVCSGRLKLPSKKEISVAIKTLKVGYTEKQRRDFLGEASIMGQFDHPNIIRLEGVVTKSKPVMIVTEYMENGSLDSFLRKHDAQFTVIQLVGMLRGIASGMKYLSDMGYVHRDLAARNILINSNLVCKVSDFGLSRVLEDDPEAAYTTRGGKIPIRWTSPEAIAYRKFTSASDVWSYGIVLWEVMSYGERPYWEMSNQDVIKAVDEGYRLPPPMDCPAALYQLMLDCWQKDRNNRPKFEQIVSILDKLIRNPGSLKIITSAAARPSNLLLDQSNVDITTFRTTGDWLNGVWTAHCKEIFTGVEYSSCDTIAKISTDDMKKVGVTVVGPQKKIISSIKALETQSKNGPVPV

Sequence of Ephrin type-A receptor 2 (Homo sapiens) (P29317 whole entry): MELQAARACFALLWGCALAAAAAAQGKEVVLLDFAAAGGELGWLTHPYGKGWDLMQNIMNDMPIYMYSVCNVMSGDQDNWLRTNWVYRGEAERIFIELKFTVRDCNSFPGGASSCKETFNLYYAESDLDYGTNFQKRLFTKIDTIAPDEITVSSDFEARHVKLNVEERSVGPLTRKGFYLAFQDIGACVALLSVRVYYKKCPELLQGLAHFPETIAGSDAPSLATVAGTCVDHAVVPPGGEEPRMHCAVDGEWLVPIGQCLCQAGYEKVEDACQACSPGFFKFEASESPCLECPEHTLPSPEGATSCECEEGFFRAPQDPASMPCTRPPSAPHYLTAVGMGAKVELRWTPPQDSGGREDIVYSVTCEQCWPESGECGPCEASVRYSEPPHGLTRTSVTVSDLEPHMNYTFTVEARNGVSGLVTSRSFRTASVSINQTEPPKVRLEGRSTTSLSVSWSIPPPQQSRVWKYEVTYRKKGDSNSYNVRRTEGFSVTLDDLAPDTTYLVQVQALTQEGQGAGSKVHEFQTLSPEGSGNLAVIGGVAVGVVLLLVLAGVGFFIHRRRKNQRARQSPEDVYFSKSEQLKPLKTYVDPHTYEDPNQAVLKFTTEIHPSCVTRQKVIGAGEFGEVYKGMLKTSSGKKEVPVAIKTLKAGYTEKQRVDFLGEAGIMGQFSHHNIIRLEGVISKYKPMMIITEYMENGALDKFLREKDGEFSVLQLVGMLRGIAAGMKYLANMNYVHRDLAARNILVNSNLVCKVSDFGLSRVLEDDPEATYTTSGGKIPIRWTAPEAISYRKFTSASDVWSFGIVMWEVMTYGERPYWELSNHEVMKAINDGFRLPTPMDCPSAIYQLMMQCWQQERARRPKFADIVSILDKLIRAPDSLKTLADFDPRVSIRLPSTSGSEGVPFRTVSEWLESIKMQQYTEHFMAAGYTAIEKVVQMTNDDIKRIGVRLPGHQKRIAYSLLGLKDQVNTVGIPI
Sequence of Death-associated protein kinase 2 (Homo sapiens) (Q9UIK4 whole entry, looked up): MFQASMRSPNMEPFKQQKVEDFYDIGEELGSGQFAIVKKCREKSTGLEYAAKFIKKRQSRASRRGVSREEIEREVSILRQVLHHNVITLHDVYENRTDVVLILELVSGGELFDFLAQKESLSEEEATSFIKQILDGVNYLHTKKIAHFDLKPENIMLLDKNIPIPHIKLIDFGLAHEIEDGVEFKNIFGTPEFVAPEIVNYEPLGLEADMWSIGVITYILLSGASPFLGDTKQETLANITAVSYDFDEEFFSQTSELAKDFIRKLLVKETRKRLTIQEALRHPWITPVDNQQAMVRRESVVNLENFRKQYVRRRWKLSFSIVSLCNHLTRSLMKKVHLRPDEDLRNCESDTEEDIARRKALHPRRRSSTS
Sequence of Death-associated protein kinase 1 (Homo sapiens) (P53355 whole entry, looked up): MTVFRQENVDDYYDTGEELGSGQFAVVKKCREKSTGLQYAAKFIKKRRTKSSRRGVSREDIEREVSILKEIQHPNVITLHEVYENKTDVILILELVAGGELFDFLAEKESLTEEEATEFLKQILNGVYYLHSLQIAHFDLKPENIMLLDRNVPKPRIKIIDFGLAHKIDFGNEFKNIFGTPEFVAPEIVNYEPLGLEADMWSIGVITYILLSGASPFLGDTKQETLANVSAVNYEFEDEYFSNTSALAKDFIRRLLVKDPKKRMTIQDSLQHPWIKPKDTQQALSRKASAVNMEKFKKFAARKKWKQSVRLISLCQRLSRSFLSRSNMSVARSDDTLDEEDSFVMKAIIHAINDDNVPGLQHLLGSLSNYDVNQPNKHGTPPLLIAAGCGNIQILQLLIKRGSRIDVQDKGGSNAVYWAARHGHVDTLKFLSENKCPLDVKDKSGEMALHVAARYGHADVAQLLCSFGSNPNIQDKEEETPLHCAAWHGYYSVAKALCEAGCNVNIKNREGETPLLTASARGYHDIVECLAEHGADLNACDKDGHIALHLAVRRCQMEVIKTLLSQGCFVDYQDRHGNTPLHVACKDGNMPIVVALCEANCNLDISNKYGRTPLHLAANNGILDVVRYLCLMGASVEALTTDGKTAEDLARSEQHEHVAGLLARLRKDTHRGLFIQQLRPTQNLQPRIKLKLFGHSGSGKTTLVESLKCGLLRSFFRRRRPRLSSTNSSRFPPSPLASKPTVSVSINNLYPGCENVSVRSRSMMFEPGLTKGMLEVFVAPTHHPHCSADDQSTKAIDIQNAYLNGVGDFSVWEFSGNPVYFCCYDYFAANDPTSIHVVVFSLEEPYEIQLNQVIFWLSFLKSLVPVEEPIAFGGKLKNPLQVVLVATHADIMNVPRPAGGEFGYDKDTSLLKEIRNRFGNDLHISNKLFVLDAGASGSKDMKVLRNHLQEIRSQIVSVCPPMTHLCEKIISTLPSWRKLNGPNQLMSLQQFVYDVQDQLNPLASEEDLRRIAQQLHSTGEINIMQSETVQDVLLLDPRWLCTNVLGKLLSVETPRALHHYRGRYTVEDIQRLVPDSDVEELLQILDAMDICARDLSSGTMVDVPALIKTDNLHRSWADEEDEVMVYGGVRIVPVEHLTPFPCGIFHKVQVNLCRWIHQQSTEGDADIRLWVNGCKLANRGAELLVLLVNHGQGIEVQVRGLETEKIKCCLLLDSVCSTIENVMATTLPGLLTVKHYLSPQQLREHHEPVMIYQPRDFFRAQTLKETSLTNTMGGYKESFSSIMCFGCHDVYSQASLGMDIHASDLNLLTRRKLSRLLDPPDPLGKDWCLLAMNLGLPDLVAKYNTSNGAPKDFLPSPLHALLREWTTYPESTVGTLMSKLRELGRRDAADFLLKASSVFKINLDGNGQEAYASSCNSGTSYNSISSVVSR

SMILES | residual activity [1] | residual activity [2] | residual activity [3] | residual activity [4] | residual activity [5] | residual activity [6] | residual activity [7] | residual activity [8] | residual activity [9] | residual activity [10] | residual activity [11] | residual activity [12] | residual activity [13] | residual activity [14] | residual activity [15] | residual activity [16] | residual activity [17] | residual activity [18]
CC(=O)O/N=C1\C(=C2\C(=O)Nc3cc(Br)ccc32)Nc2ccccc21 | 84% | 86% | 65% | 107% | 94% | 91% | 71% | 106% | 89% | 63% | 31% | 96% | 92% | 84% | 71% | 92% | 59% | 74%
O=C1c2ccccc2-[n+]2ccc3c([nH]c4ccccc43)c21 | 84% | 95% | 96% | 105% | 94% | 78% | 84% | 101% | 80% | 104% | 114% | 99% | 92% | 78% | 91% | 89% | 101% | 89%
